From ChEMBL document CHEMBL3433997, “St. Jude Leishmania screening dataset” (2016)

biological target: Solute carrier family 2, facilitated glucose transporter member 1 (Homo sapiens) (UniProt P11166); experiment: ST_JUDE_LEISH: Cytotoxicity at 2uM final concentration against transgenic Leishmania Mexicana promastigotes LmGLUT1 that are glucose transport deficient and complemented with the human glucose transporter GLUT1. Activity is measured by DNA content using SYBR green in vitro; type: functional
Sequence (P11166 whole entry): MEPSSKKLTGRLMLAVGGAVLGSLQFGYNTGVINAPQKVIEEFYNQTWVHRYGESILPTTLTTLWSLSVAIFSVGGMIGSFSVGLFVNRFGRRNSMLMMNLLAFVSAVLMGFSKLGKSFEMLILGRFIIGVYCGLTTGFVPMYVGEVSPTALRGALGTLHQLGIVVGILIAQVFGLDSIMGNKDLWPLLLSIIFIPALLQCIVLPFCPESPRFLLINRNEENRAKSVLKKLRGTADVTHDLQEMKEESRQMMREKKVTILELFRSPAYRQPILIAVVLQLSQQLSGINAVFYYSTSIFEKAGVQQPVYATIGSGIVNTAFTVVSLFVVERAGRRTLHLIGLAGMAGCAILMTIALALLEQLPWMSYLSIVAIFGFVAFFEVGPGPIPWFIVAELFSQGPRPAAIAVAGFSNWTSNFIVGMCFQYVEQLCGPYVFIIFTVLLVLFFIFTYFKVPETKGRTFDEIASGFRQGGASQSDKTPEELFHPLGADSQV

Question: How did the inhibition turn out when `Cc1ccc(O)cc1C[C@@H]1C(=O)CC[C@@]2(C)[C@H]1CC[C@]2(C)O` was run?
Answer: -1.27%

Question: How did the inhibition turn out when `COc1ccc2c(NN=Cc3ccccc3F)ccnc2c1` was run?
Answer: 3.28%

Question: How did the inhibition turn out when `Nc1nc(N)c2c(ccc3c2ncn3Cc2ccccc2)n1` was run?
Answer: 12.9%

Question: How did the inhibition turn out when `COc1ccccc1CN1CCC(NC(=O)c2ccc(-c3cccc(C(F)(F)F)c3)s2)CC1` was run?
Answer: 3.7%

Question: For `Cc1ccc(S(C)(=O)=O)cc1/C=C/C(=O)O`, which inhibition is on record?
Answer: 9.4%

Question: How did the inhibition turn out when `CSc1nc2nc(C)c(Cc3cccc(C(F)(F)F)c3)c(C)n2n1` was run?
Answer: 0.17%

Question: For `Cc1cc(C(=O)NC2CCN(Cc3ccccc3)CC2)ccc1-c1nc2ccc(C(F)(F)F)cc2[nH]1`, which inhibition is on record?
Answer: 3.67%

Question: With `O=C(c1ccco1)N1CCN(c2nc(-c3ccc(Cl)cc3)nc3ccccc23)CC1` as the compound, how does the inhibition read?
Answer: 6.35%

Question: How did the inhibition turn out when `O=S(=O)(c1ccccc1OC(F)(F)F)C1CC2CCC(C1)N2S(=O)(=O)c1cccc(C(F)(F)F)c1` (stereo not drawn) was run?
Answer: 0.7%

Question: How did the inhibition turn out when `COc1cc(C2NCC3(CCOCC3)c3cc4c(cc32)OCCO4)cc(OC)c1OC` (stereo not drawn) was run?
Answer: 10.2%

Question: `O=C(N1CCN(c2ccc(C(F)(F)F)cc2[N+](=O)[O-])CC1)C(Cl)(Cl)Cl` was tested. Which inhibition did it give?
Answer: 3.26%

Question: How did the inhibition turn out when `COc1cc(/C=C/C(=O)NCC(CCNc2cc(=O)c3ccccc3[nH]2)NCc2cc(Br)cc(Br)c2)cc(OC)c1` (stereo not drawn) was run?
Answer: 2.85%

Question: Which inhibition does the source give for `O=C(NCCCCN1CCC(c2nc3ccccc3s2)CC1)c1cc2ccccc2[nH]1` here?
Answer: 3.02%

Question: Which inhibition does the source give for `Cc1ccn2c(N(Cc3ccccc3)C(=O)c3ccc(Cl)c(Cl)c3)c(-c3ccccc3)nc2c1` here?
Answer: 4.28%

Question: How did the inhibition turn out when `Cc1nc(NC(=N)N)nc2cc3c(cc12)CCC3` was run?
Answer: 0.91%

Question: For `O=C(CCCCCNC(=O)c1ccc(O)c(-c2ccc(Cl)c(Cl)c2)c1)NC1CCCc2ccccc21` (stereo not drawn), which inhibition is on record?
Answer: 2.15%

Question: `O=C(c1ccccc1[N+](=O)[O-])N(Cc1ccccc1)c1ccccn1` was tested. Which inhibition did it give?
Answer: 4.59%

Question: With `COc1cc(-n2c(CN3CCCC3)nc3cc(-c4ccc(Cl)cc4)sc3c2=O)ccc1OCCN1CCCC1` as the compound, how does the inhibition read?
Answer: 2.99%

Question: With `COc1cc(Cc2cnc(N)nc2N)c2c(c1OC)OC(C)(C)C=C2` as the compound, how does the inhibition read?
Answer: 4.17%

Question: For `COc1cccc(C(=O)Nc2nc3c(s2)CCN(Cc2ccccc2N2CCNCC2)CC3)c1`, which inhibition is on record?
Answer: 12.3%

Question: How did the inhibition turn out when `CC(C)c1cc(Oc2c(I)cc(CCNC(=N)N)cc2I)ccc1O` was run?
Answer: -0.6%

Question: `CC[C@H]1CN(Cc2ccccc2Br)CC[C@H]1CCCc1ccnc2ccc(O)cc12` was tested. Which inhibition did it give?
Answer: 3.62%

Question: How did the inhibition turn out when `O=C(Nc1ccc2c(c1)CCC2)c1cccc(N2CCN(c3ccncc3)CC2)c1` was run?
Answer: 1.86%

Question: How did the inhibition turn out when `COc1ccc(-c2onc(C(F)(F)F)c2-c2ccc(Br)cc2)c(O)c1` was run?
Answer: 2.09%

Question: With `O=[N+]([O-])c1ccc(C=NNc2nc(Nc3ccccc3)nc(Nc3ccccc3)n2)o1` as the compound, how does the inhibition read?
Answer: 13.4%

Question: For `CC(C)C[C@H](NC(=O)c1ccc(OCCN2CCOCC2)cc1)C(=O)N[C@H](/C=N/NC(=O)c1ccccc1)CCc1ccccc1`, which inhibition is on record?
Answer: 3.15%

Question: How did the inhibition turn out when `COc1cc(Nc2nccc(N3CCC(NS(=O)(=O)c4ccc(NC(C)=O)cc4)CC3)n2)cc(OC)c1OC` was run?
Answer: -1.13%

Question: For `CN1CCN(c2ccc(-c3nc4ccc(OCc5cc(Cl)cc(Cl)c5)c(C(N)=O)c4[nH]3)cc2)CC1`, which inhibition is on record?
Answer: 1.82%

Question: How did the inhibition turn out when `Cc1cccc(-c2cc3cc(Nc4ccnc5cc(-c6nccs6)ccc45)ccc3[nH]2)c1` was run?
Answer: 1.71%

Question: For `Clc1cc(Nc2ncnc3sc(C#Cc4ncc[nH]4)cc23)ccc1OCc1ccccn1`, which inhibition is on record?
Answer: -0.91%

Question: How did the inhibition turn out when `CS(=O)(=O)c1ccc2c(c1)CCN(CCC1CCC(NC(=O)C(=Cc3cccc(C#N)c3)c3ccc(-c4ccccc4)cc3)CC1)CC2` (stereo not drawn) was run?
Answer: 1.14%

Question: Which inhibition does the source give for `Cc1ccc(CNC(=O)[C@H](Cc2ccccc2)Nc2cc(C)nc(NCCc3ccc(F)cc3)n2)cc1` here?
Answer: 5.47%

Question: `COc1cc(C(=O)N2CCOC(CCN3CCC[C@H]3C(=O)Nc3ccccc3)(c3ccc(Cl)c(Cl)c3)C2)cc(OC)c1OC` (stereo partly drawn) was tested. Which inhibition did it give?
Answer: 6.58%

Question: With `COc1cccc(NC(=O)COc2ccc(C(=O)Nc3nc4ccccc4[nH]3)cc2)c1` as the compound, how does the inhibition read?
Answer: 2.45%

Question: For `O=C(N[C@@H](Cc1ccccc1)[C@H](O)CNC1CCOCC1)c1cc(C2CCCC2)cc(N2CCCCS2(=O)=O)c1`, which inhibition is on record?
Answer: 3.67%

Question: Which inhibition does the source give for `CN(CCc1ccccn1)c1cccc2c1nc(-c1cccnc1)n2CCNCc1ccccc1` here?
Answer: 14.8%

Question: Which inhibition does the source give for `COc1ccc(C(C(=O)NC2CCN(C[C@H](O)c3ccnc4ccc(OC)cc34)CC2)N2CCN(c3ccc([N+](=O)[O-])cc3)CC2)cc1` (stereo partly drawn) here?
Answer: 2.67%

Question: Which inhibition does the source give for `CN(C)CCCNCc1ccc(-c2ccc(CNCCOc3ccccc3)cc2)cc1` here?
Answer: 2.4%

Question: With `COc1cc2nc(NCC3CCCCC3)nc(NCc3ccccc3)c2cc1OC` as the compound, how does the inhibition read?
Answer: 3.26%

biological target: Hexose transporter 1 (Plasmodium falciparum) (UniProt O97467); experiment: ST_JUDE_LEISH: Cytotoxicity at 2uM final concentration against transgenic Leishmania Mexicana promastigotes LmPfHT that are glucose transport deficient and complemented with the Plasmodium falciparum hexose transporter. Activity is measured by DNA content using SYBR green in vitro; type: functional

Question: How did the inhibition turn out when `Cc1ccc(O)cc1C[C@@H]1C(=O)CC[C@@]2(C)[C@H]1CC[C@]2(C)O` was run?
Answer: 1%

Question: `COc1ccc2c(NN=Cc3ccccc3F)ccnc2c1` was tested. Which inhibition did it give?
Answer: 2.8%

Question: For `Nc1nc(N)c2c(ccc3c2ncn3Cc2ccccc2)n1`, which inhibition is on record?
Answer: 13.7%

Question: With `COc1ccccc1CN1CCC(NC(=O)c2ccc(-c3cccc(C(F)(F)F)c3)s2)CC1` as the compound, how does the inhibition read?
Answer: 4.38%

Question: How did the inhibition turn out when `Cc1ccc(S(C)(=O)=O)cc1/C=C/C(=O)O` was run?
Answer: 8.46%

Question: `CSc1nc2nc(C)c(Cc3cccc(C(F)(F)F)c3)c(C)n2n1` was tested. Which inhibition did it give?
Answer: 0%

Question: With `Cc1cc(C(=O)NC2CCN(Cc3ccccc3)CC2)ccc1-c1nc2ccc(C(F)(F)F)cc2[nH]1` as the compound, how does the inhibition read?
Answer: 2.1%

Question: Which inhibition does the source give for `O=C(c1ccco1)N1CCN(c2nc(-c3ccc(Cl)cc3)nc3ccccc23)CC1` here?
Answer: 1.81%

Question: Which inhibition does the source give for `O=S(=O)(c1ccccc1OC(F)(F)F)C1CC2CCC(C1)N2S(=O)(=O)c1cccc(C(F)(F)F)c1` (stereo not drawn) here?
Answer: -0.63%

Question: Which inhibition does the source give for `COc1cc(C2NCC3(CCOCC3)c3cc4c(cc32)OCCO4)cc(OC)c1OC` (stereo not drawn) here?
Answer: 6.69%

Question: For `O=C(N1CCN(c2ccc(C(F)(F)F)cc2[N+](=O)[O-])CC1)C(Cl)(Cl)Cl`, which inhibition is on record?
Answer: 3.64%

Question: With `COc1cc(/C=C/C(=O)NCC(CCNc2cc(=O)c3ccccc3[nH]2)NCc2cc(Br)cc(Br)c2)cc(OC)c1` (stereo not drawn) as the compound, how does the inhibition read?
Answer: 3.71%

Question: How did the inhibition turn out when `O=C(NCCCCN1CCC(c2nc3ccccc3s2)CC1)c1cc2ccccc2[nH]1` was run?
Answer: 0.13%

Question: For `Cc1ccn2c(N(Cc3ccccc3)C(=O)c3ccc(Cl)c(Cl)c3)c(-c3ccccc3)nc2c1`, which inhibition is on record?
Answer: 3.03%

Question: `Cc1nc(NC(=N)N)nc2cc3c(cc12)CCC3` was tested. Which inhibition did it give?
Answer: 0.44%

Question: For `O=C(CCCCCNC(=O)c1ccc(O)c(-c2ccc(Cl)c(Cl)c2)c1)NC1CCCc2ccccc21` (stereo not drawn), which inhibition is on record?
Answer: 2.14%

Question: How did the inhibition turn out when `O=C(c1ccccc1[N+](=O)[O-])N(Cc1ccccc1)c1ccccn1` was run?
Answer: 4.79%

Question: `COc1cc(-n2c(CN3CCCC3)nc3cc(-c4ccc(Cl)cc4)sc3c2=O)ccc1OCCN1CCCC1` was tested. Which inhibition did it give?
Answer: 2.69%

Question: `COc1cc(Cc2cnc(N)nc2N)c2c(c1OC)OC(C)(C)C=C2` was tested. Which inhibition did it give?
Answer: 5.13%

Question: For `COc1cccc(C(=O)Nc2nc3c(s2)CCN(Cc2ccccc2N2CCNCC2)CC3)c1`, which inhibition is on record?
Answer: 13.7%

Question: `CC(C)c1cc(Oc2c(I)cc(CCNC(=N)N)cc2I)ccc1O` was tested. Which inhibition did it give?
Answer: -0.01%

Question: With `CC[C@H]1CN(Cc2ccccc2Br)CC[C@H]1CCCc1ccnc2ccc(O)cc12` as the compound, how does the inhibition read?
Answer: 5.03%

Question: For `O=C(Nc1ccc2c(c1)CCC2)c1cccc(N2CCN(c3ccncc3)CC2)c1`, which inhibition is on record?
Answer: 4.51%

Question: With `COc1ccc(-c2onc(C(F)(F)F)c2-c2ccc(Br)cc2)c(O)c1` as the compound, how does the inhibition read?
Answer: 2.27%

Question: How did the inhibition turn out when `O=[N+]([O-])c1ccc(C=NNc2nc(Nc3ccccc3)nc(Nc3ccccc3)n2)o1` was run?
Answer: 18.9%

Question: Which inhibition does the source give for `CC(C)C[C@H](NC(=O)c1ccc(OCCN2CCOCC2)cc1)C(=O)N[C@H](/C=N/NC(=O)c1ccccc1)CCc1ccccc1` here?
Answer: 5.83%

Question: Which inhibition does the source give for `COc1cc(Nc2nccc(N3CCC(NS(=O)(=O)c4ccc(NC(C)=O)cc4)CC3)n2)cc(OC)c1OC` here?
Answer: -0.44%

Question: With `CN1CCN(c2ccc(-c3nc4ccc(OCc5cc(Cl)cc(Cl)c5)c(C(N)=O)c4[nH]3)cc2)CC1` as the compound, how does the inhibition read?
Answer: 5.73%

Question: How did the inhibition turn out when `Cc1cccc(-c2cc3cc(Nc4ccnc5cc(-c6nccs6)ccc45)ccc3[nH]2)c1` was run?
Answer: -0.37%

Question: `Clc1cc(Nc2ncnc3sc(C#Cc4ncc[nH]4)cc23)ccc1OCc1ccccn1` was tested. Which inhibition did it give?
Answer: 5.1%

Question: With `CS(=O)(=O)c1ccc2c(c1)CCN(CCC1CCC(NC(=O)C(=Cc3cccc(C#N)c3)c3ccc(-c4ccccc4)cc3)CC1)CC2` (stereo not drawn) as the compound, how does the inhibition read?
Answer: 2.77%

Question: For `Cc1ccc(CNC(=O)[C@H](Cc2ccccc2)Nc2cc(C)nc(NCCc3ccc(F)cc3)n2)cc1`, which inhibition is on record?
Answer: 4.28%

Question: `COc1cc(C(=O)N2CCOC(CCN3CCC[C@H]3C(=O)Nc3ccccc3)(c3ccc(Cl)c(Cl)c3)C2)cc(OC)c1OC` (stereo partly drawn) was tested. Which inhibition did it give?
Answer: 5.14%

Question: With `COc1cccc(NC(=O)COc2ccc(C(=O)Nc3nc4ccccc4[nH]3)cc2)c1` as the compound, how does the inhibition read?
Answer: 2.07%

Question: Which inhibition does the source give for `O=C(N[C@@H](Cc1ccccc1)[C@H](O)CNC1CCOCC1)c1cc(C2CCCC2)cc(N2CCCCS2(=O)=O)c1` here?
Answer: 3.81%

Question: For `CN(CCc1ccccn1)c1cccc2c1nc(-c1cccnc1)n2CCNCc1ccccc1`, which inhibition is on record?
Answer: 13.4%

Question: How did the inhibition turn out when `COc1ccc(C(C(=O)NC2CCN(C[C@H](O)c3ccnc4ccc(OC)cc34)CC2)N2CCN(c3ccc([N+](=O)[O-])cc3)CC2)cc1` (stereo partly drawn) was run?
Answer: 1.79%

Question: `CN(C)CCCNCc1ccc(-c2ccc(CNCCOc3ccccc3)cc2)cc1` was tested. Which inhibition did it give?
Answer: 4.11%

Question: With `COc1cc2nc(NCC3CCCCC3)nc(NCc3ccccc3)c2cc1OC` as the compound, how does the inhibition read?
Answer: 4.81%
